Screens deposited in PubChem BioAssay by several laboratories.
NTR1 ag = NTR1 (human) agonism; P30989; NTR1-U2OS beta-arrestin-GFP spot imaging, agonist mode; activation, % at 20 µM; hit rate 0.17% among 330,000; AID 493036;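 active means activation at or above 40% of the spot to cytoplasm intensity ratio, with at least 20 cells analyzed; inconclusive means wells under 20 cells, flagged as cytotoxic or low count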
Mot1-301 SUMO = SUMOylation pathway inhibition by Mot1-301 growth rescue; S. cerevisiae Mot1-301 growth rescue, ATP luminescence, 38.5C; percent above DMSO median, 100 means doubled; growth rescue, % at 18.8 µM; hit rate 1% among 320,000; AID 2716;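 active means every valid replicate shows activation above 250% relative to neutral control wells; inactive means the rest, any valid replicate at or below 250%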
AI-2 QS modul = modulators of Vibrio harveyi AI-2 quorum sensing system. Vibrio harveyi JMH597 AI-2 luminescence/OD600 ratio, 9 h; stronger effect = lower value; strain lacks LuxN and CqsS sensors; 0 = neutral-control median. activity change, % at 7.5 µM. hit rate 0.4% among 300,000. AID 2094; in the data active means activity change below about -75%, passing the limit was not always enough; inconclusive means no clear call, values can overlap the other calls;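 further: luminescence divided by OD600 gain over 9 h not by final OD600 alone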
Cardio protect = protects H9c2 cardiomyocytes from peroxide injury; H2O2 injury protection, ATPLite, 2 h; protection from H2O2 cell death, % at 20 µM; AID 588492; hit rate 0.63% among 360,000;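 active means compounds giving at least 50% protection of heart cells from peroxide-induced death in the single-dose screen, raw or plate-pattern-corrected value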
AHR act = activators of human aryl hydrocarbon receptor; AHR-responsive luciferase reporter cells, luminescence; activation, % at 5 µM; hit rate 2.5% among 320,000; AID 2796; in the data active means activation above about 47%
Target sequence (P35869 whole entry, looked up): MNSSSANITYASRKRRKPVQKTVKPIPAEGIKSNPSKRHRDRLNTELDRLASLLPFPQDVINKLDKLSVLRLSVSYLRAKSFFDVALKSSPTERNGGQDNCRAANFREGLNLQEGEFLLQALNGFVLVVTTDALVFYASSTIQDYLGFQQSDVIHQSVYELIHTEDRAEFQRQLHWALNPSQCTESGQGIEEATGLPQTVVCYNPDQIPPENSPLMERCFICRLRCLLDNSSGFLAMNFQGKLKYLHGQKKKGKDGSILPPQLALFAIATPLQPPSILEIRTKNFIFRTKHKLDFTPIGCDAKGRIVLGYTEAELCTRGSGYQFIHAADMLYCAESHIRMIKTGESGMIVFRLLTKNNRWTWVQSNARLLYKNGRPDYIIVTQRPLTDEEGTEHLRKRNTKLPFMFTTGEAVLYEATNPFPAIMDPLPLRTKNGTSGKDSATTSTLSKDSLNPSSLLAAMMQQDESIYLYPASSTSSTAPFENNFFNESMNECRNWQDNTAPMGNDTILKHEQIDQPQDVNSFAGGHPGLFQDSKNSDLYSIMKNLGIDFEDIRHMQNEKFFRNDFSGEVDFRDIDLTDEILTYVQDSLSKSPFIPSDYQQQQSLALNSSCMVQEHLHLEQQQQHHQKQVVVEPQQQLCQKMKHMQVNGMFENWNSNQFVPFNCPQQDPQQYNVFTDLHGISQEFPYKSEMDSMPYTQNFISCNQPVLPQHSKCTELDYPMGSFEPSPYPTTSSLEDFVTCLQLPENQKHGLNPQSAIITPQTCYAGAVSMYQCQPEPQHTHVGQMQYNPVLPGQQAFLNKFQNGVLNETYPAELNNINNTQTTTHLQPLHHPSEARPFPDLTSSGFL
NR3A LBD binder = NR3A (human) ligand-binding domain modulation; NR3A LBD differential scanning fluorimetry, Tm shift; 0% = protein alone, 100% = glycine-bound protein; AID 1259313; Tm shift relative to glycine control, % at 25 µM; hit rate 2.5% among 340,000;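 active means melting temperature shift of at least 10% of the positive control shift, at one fixed dose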
Hits are given with their value; . = inactive; ? = inconclusive; / = no result shown. Sampled rows, rich in hits. Any-hit rate of the full collection: about 6.2%.

SMILES	NTR1 ag	Mot1-301 SUMO	AI-2 QS modul	Cardio protect	AHR act	NR3A LBD binder
COc1ccc(O)c(-c2c(-c3ccc(Cl)cc3)n[nH]c2C)c1	.	.	/	.	.	.
COc1cc(NC(=O)c2cccs2)c(OC)cc1NC(=O)Cc1ccccc1	.	.	.	.	.	.
CC(=O)N1c2ccc(S(=O)(=O)NCC3CCC(C(=O)Nc4cc(C)ccn4)CC3)cc2CC1C (stereo not given)	.	.	.	.	.	.
Cc1ccc(C(=O)c2oc3ccccc3c2NC(=O)c2cc(-c3cc(C)ccc3O)n[nH]2)cc1	.	.	.	.	.	22
O=C(c1ccccc1)n1ccc2ccccc21	.	.	.	.	62	.
COc1ccc(C2(C(=O)O)CCCC2)cc1	.	.	.	.	.	11
c1ccc2c(c1)ccc1nnnn12	.	.	.	.	.	.
Cn1cc([N+](=O)[O-])c(C(=O)Nc2ccc(-c3nc4ccccc4[nH]3)cc2)n1	.	.	.	.	.	18.7
Cc1ccc(-c2ccc(/C=C3\SC(N4CCOCC4)=NC3=O)o2)cc1	.	.	.	.	54.4	.
Cc1cn([C@H]2C[C@H](O)[C@@H](/C=C/C(=O)NCCc3cccs3)O2)c(=O)[nH]c1=O	/	/	/	.	/	/
COc1ccc(NS(=O)(=O)NC(=O)c2c[nH]c3ccccc23)cc1	.	.	.	.	.	.
Oc1ccc(O)c(Cc2nc3ccccc3s2)c1	.	.	.	.	.	.
Cc1c(C(=O)N(C)C(C)c2ccccn2)oc2c(F)cccc12 (stereo not given)	.	.	.	.	53.6	.
O=C(Cn1ccc2ccccc2c1=O)NCC(=O)N1CCCCC1	.	.	.	.	.	.
O=[N+]([O-])c1ccc(O)c(N=Cc2sc3ccccc3c2O)c1	/	.	.	.	.	16
Cc1ccc(NC(=S)NCC23C=CC(O2)C2C(=O)N(c4ccc(C)cc4)C(=O)C23)cc1 (stereo not given)	.	.	.	.	.	.
O=C(N/N=C/c1sc(N2CCCCC2)nc1-c1cccs1)C1CC1	.	.	.	.	68	.
O=C(CN1C(=O)c2ccccc2C1=O)Nc1ccc(N2CCOCC2)cc1	.	.	.	.	.	.
Cc1ccc(NC(=O)CN2CCN(C(=O)c3ccco3)CC2)cc1S(=O)(=O)N(C)C	/	/	/	.	/	.
Cc1cc(C)nc(NC(=NCCc2c[nH]c3ccccc23)NC(=O)Nc2ccccc2)n1	.	.	.	.	52	10
O=C1c2cccc3cccc(c23)C(=O)N1c1ccncc1	.	.	/	.	.	.
COc1cc(-c2noc(C)c2/C=C/c2ccc(N)cc2)cc(OC)c1OC	.	.	.	.	70.7	.
C=CCc1ccccc1OCCSc1nc2ccc([N+](=O)[O-])cc2s1	.	.	.	.	56	.
O=C(C1CCN(S(=O)(=O)c2ccccc2)CC1)N1CCN(c2ccccc2)CC1	.	.	.	.	.	.
Clc1cccc(-c2nnc(-c3ccccc3)o2)c1	.	.	.	.	65.3	.
SMILES	NTR1 ag	Mot1-301 SUMO	AI-2 QS modul	Cardio protect	AHR act	NR3A LBD binder
Clc1ccccc1N=Nc1ccccn1	/	/	/	.	/	12.6
COc1ccc(OC)c(S(=O)(=O)N2CCC(C(=O)NCc3ccccn3)CC2)c1	.	.	.	.	.	.
CC(=O)c1cccc(NC(=O)CSCc2ccc(Br)cc2)c1	.	.	.	.	.	22.9
C=CCN1C(=O)/C(=C/c2ccc(O)cc2)S/C1=N/c1nccs1	.	.	.	.	.	20
Cc1cc(F)ccc1S(=O)(=O)N1CCC2(CC1)OCCN2S(=O)(=O)c1cccs1	.	.	.	.	.	.
COc1ccc(NCc2nn(CC(=O)c3ccc(Br)cc3)c3[n+]2CCCCC3)cc1	.	.	.	.	.	.
Cc1nc(OCc2ccccc2)c2ccccc2n1	.	.	.	51	.	.
O=C(N/C(=C/c1ccc(Br)cc1)c1nc2ccccc2[nH]1)c1ccco1	.	.	.	.	66.6	.
CCOc1ccccc1NC(=O)c1ccc2c(c1)C(=O)N(CC1CCCO1)C2=O (stereo not given)	.	.	.	.	73	.
CCN(CC)C(=O)c1ccc2c3c(cccc13)C(=O)N(CCc1ccc(OC)c(OC)c1)C2=O	.	/	.	71	.	.
COc1cc(/C=N/Nc2nc3ccccc3s2)ccc1OC(=O)c1ccccc1F	.	.	.	.	78	.
COc1ccc(C)cc1-n1nnnc1SCC(=O)NC1CCS(=O)(=O)C1 (stereo not given)	.	.	/	.	.	.
CCc1c(C)nc2[nH]ncn2c1=O	/	/	/	.	/	.
NNc1nc(-c2ccccc2)cc(-c2ccc(Br)cc2)n1	.	.	.	.	69.2	.
COc1cccc(NC(=O)c2ccc3c(c2)N(C)CCS3)c1	.	.	.	.	.	.
Cc1ccccc1CNC(=O)c1ccc2nc([C@@H]3O[C@H](CO)[C@H](O)[C@H](O)[C@H]3O)[nH]c2c1	/	/	/	.	/	/
O=C(Nc1c(C(=O)c2ccccc2)oc2ccccc12)c1cc(-c2ccccc2O)n[nH]1	.	.	.	.	68	28
CCOP(=O)(OCC)C1NC(=O)N(c2ccccc2)C1=O (stereo not given)	.	.	.	.	.	.
O=C(Nc1cccc(-n2cnnn2)c1)c1ccc(C(F)(F)F)cc1	.	.	/	.	69	.
Cc1nc(NC(=O)c2cc3ccccc3o2)sc1C	.	.	.	.	.	.
O=C(Nc1ccc(-c2csc(Nc3ccc(Cl)cc3)n2)cc1)c1cccc(C(F)(F)F)c1	.	.	.	/	.	34
COc1cc(NC(=O)c2cccs2)c(OC)cc1NC(=O)c1cccs1	.	.	.	.	57	.
COc1ccccc1NC(=O)C(=O)N/N=C(\C)CC(=O)Nc1ccccc1C(F)(F)F	.	.	.	.	.	.
O=C(NNC(=O)c1ccccc1F)c1ccc(-c2ccc(Cl)cc2)o1	.	.	.	.	68	.
O=C(CNC(=O)c1ccc(Cl)cc1)NCCCn1ccnc1	.	.	.	.	.	.
COc1ccc(C(C#N)=Cc2ccc(N(C)CCC#N)cc2)cc1	/	/	/	.	/	/
COc1ccc(NC(=S)Nc2ccccn2)c(OC)c1	.	.	.	.	.	.
CSc1nnc(-c2ccc(S(=O)(=O)N3CCOCC3)cc2)n1CC1CCCO1 (stereo not given)	.	333	.	.	.	.
CCNc1nc(NCC)n2c(SC(C(=O)Nc3cc(Cl)cc(Cl)c3)c3ccccc3)nnc2n1 (stereo not given)	.	.	.	.	.	11.1
Cn1c(=O)[nH]c(=O)c2c1nc(NCCc1ccccc1)n2CC(O)COc1ccccc1 (stereo not given)	.	.	.	59.5	.	.
